Records with an inconclusive call do not appear. Activity calls are given as the source filed them. Rule for the calls: active = hit-call score of the fitted dose curve at least 0.9, where 1 is the maximum; inconclusive = response in the unintended direction; inactive = score below 0.9. Peptide text beside a SMILES is read from it.
Assay: ACEA_ER_80hr: ACEA Biosciences xCELLigence Real-Time Cell Analysis on Estrogen Receptor Agonism for Proliferation (AID 2282667)
Conditions: T47D proliferation, impedance (xCELLigence), 80 h
In short: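 Real-time impedance growth kinetics of human T-47D breast cells read 80 h after dosing, gain-of-signal fitted relative to DMSO. Compounds: 1:4 serial series, top final concentration 100 uM, n = 2.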

| Structure (SMILES) | outcome |
| --- | --- |
| O=S(=O)(O)c1ccc(N=Nc2c(O)ccc3ccccc23)cc1 | inactive |
| CC1(C)[C@@H]2CC[C@@]1(C)C(=O)C2 | inactive |
| Cc1ccc(C)c(OCCCC(C)(C)C(=O)O)c1 | inactive |
| COc1ccc(C(=O)/C(Br)=C\C(=O)O)cc1 | inactive |
| C/C=C/C=C/CCCCCCCO | inactive |
| CCCCCCCCCCCC(C)=O | inactive |
| CC(=O)OCC=C(C)C | inactive |
| CCCC=C(C=O)CC | inactive |
| CCc1cccc(C)c1N | inactive |
| CCCCCCCCCCCCC | inactive |
| COCC(=O)O | inactive |
| CCC1COC(=O)O1 (centres undefined) | inactive |
| CCCC1CCCC(=O)O1 (centres undefined) | inactive |
| C[Si](C)(C)N[Si](C)(C)C | inactive |
| CCCC(CC)c1ccccc1 (centres undefined) | inactive |
| CC(=O)OC1CCCCC1 | inactive |
| CCCCCC(=O)OCC | inactive |
| CC1CC(=O)CC(C)(C)C1 (centres undefined) | inactive |
| CC(C)(C)NC(=O)[C@H]1CC[C@H]2[C@@H]3CC[C@H]4NC(=O)C=C[C@]4(C)[C@H]3CC[C@]12C | inactive |
| CCC1(C)C(=O)N(Cl)C(=O)N1Cl (centres undefined) | inactive |
| CC/C=C\CCOC(=O)c1ccccc1O | inactive |
| CN1CCN(C)CC1 | inactive |
| CC(C)OC(=O)c1ccccc1 | inactive |
| COC(=O)[C@H](Cc1ccccc1)NC(=O)[C@@H](N)CC(=O)O (H-Asp-Phe-OMe) | inactive |
| C=CCCCCCCCCC=O | inactive |
| c1ccc(-c2nc3ccccc3[nH]2)cc1 | inactive |
| CC(=O)/C=C/C1C(C)=CCCC1(C)C (centres undefined) | inactive |
| C=C(C)C1CC=C(C)CC1 (centres undefined) | inactive |
| CCCCCCCCC(CO)CCCCCC (centres undefined) | inactive |
